Experimental data reported in PubChem BioAssay (Tox21).
Unmarked numbers belong to inactive results. Results filed as inconclusive are left out. Entries that show only a call come without a potency. Calls of active or inactive are those of the source. Unless noted, calls follow the shape of the dose curve; as a rule, active = well fitted curve in the direction sought with a large enough effect in the repeat runs; inconclusive = weak or mixed curves; inactive = no such curve, though single readings can be large; an effect the other way counts as inactive or inconclusive.

Assays:
[1] = qHTS assay to identify small molecule antagonists of the estrogen related receptor (ERR) signaling pathway from Tox21 library - cell viability counter screen (AID 1224834); also: nearly all actives have a fitted effect of over 30% in size; also: potency is read from the fitted curve at half-maximal effect
Outline: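 ERR reporter cells were plated 6 h before compound addition, then exposed to test compounds in DMSO for 17.5 h at 37 C. Viability was read as CellTiter-Fluor fluorescence after a 30-minute incubation at 37 C.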

[2] = qHTS assay to identify small molecule antagonists of the constitutive androstane receptor (CAR) signaling pathway - cell viability counter screen (AID 1224837); also: nearly all actives have a fitted effect of over 45% in size; also: potency is read from the fitted curve at half-maximal effect
Outline: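 HepG2 cells stably expressing hCAR and a CYP2B6-2.2kb reporter were plated and pre-incubated 4 hr at 37 C/5% CO2, then given compounds at 15 concentrations plus 50 nM CITCO (final). After 23 hr, viability was read by CellTiter-Fluor fluorescence.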

[3] = molecular target: Nuclear receptor subfamily 1 group I member 3 (Homo sapiens) (UniProt Q14994); assay: qHTS assay to identify small molecule antagonists of the constitutive androstane receptor (CAR) signaling pathway (AID 1224838); also: nearly all actives have a fitted effect of over 40% in size; also: potency is read from the fitted curve at half-maximal effect
Outline: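 HepG2 cells stably co-transfected with hCAR and a CYP2B6-2.2kb luciferase reporter were seeded 4 h before compound addition at 15 concentrations. Cells were stimulated with 50 nM CITCO (final) for 24 h at 37 C; luciferase luminescence was then read.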

[4] = molecular target: Nuclear receptor subfamily 1 group I member 3 (Homo sapiens) (UniProt Q14994); assay: qHTS assay to identify small molecule agonists of the constitutive androstane receptor (CAR) signaling pathway (AID 1224839); also: nearly all actives have a fitted effect of over 15% in size; also: potency is read from the fitted curve at half-maximal effect;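 as to activation: HepG2 cells stably carrying human CAR and a CYP2B6 luciferase reporter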
Outline: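 Double-stable HepG2 cells (hCAR, CYP2B6-2.2kb) seeded 4 h before compound addition. Exposure 24 h with 0.75 uM PK11195 final. Luciferase detected by ONE-Glo.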

[5] = qHTS assay to identify small molecule antagonists of the estrogen related receptor signaling pathway with the pleiotropic PPARgamma coactivator (PGC) from Tox21 10K library - cell viability counter screen (AID 1224840; active = well fitted cell-killing curve with a large enough effect in the repeat runs, not every such curve was filed as active; also: nearly all actives have a fitted effect of over 40% in size)
Outline: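 PGC/ERR cells were seeded at 2,000 cells/well and left 6 hours at 37 C/5% CO2 before pin-tool addition of compounds in DMSO. After 17.5 hours at 37 C, CellTiter-Fluor was added and fluorescence read 30 minutes later.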

[6] = molecular target: Thyrotropin receptor (Homo sapiens) (UniProt P16473); assay: qHTS assay to identify small molecule agonists of the thyroid stimulating hormone receptor (TSHR) signaling pathway (AID 1224843; calls by dose curve; also: nearly all actives have a fitted effect of over 45% in size; also: potency is read from the fitted curve at half-maximal effect)
Outline: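 Screening of the Tox21 10K collection used HEK293 cells engineered with TSHR at 800 cells per well. After a 30-min room-temperature compound exposure, HTRF cAMP reagents were added and fluorescence recorded 1 h later.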

[7] = qHTS assay to identify small molecule agonists of the hypoxia (HIF-1) signaling pathway - cell viability counter screen (AID 1224844; calls by dose curve; also: nearly all actives have a fitted effect of over 50% in size; also: potency is read from the fitted curve at half-maximal effect)
Outline: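 HRE-bla ME-180 cells in medium with 0.5% dialyzed FBS were preincubated 5 hrs at 37C, exposed to compounds for 17 hrs, then viability was read as CellTiter-Glo luminescence after 30 min at room temperature, in the reporter wells.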

[8] = qHTS assay to identify small molecule agonists of H2AX (AID 1224845; active = well fitted activation curve with a large enough effect in the signal ratio in the repeat runs, not every such curve was filed as active; the % refers to the signal ratio)
Outline: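 Phospho-H2AX Ser139 measured by HTRF (ex 320 nm; em 665 and 620 nm) after 24 hr antibody incubation. Compounds, 15 concentrations, 0.76% DMSO, were applied to CHO-K1 cells for 3hr at 37C before lysis.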

[9] = qHTS assay to identify small molecule agonists of H2AX - cell viability counter screen (AID 1224847; calls by dose curve; also: top concentration of the series differs between compounds; nearly all actives have a fitted effect of over 30% in size)
Outline: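 Quantitative HTS viability measurement: CHO-K1 wild-type cells in serum (10% FBS) medium, short 3 hr drug exposure at 37C with 0.76% DMSO, CellTiter-Glo luminescent detection.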

[10] = qHTS RealTime-Glo MT Cell Viability Assay in HepG2 cells - 24 hour (AID 1224867); also: nearly all actives have a fitted effect of over 50% in size
Outline: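 HepG2 cells (600/well) were dispensed with RealTime-Glo reagents, incubated 5 h at 37 °C, then treated with compounds in DMSO for up to 40 h. Nonlytic NanoLuc luminescence reflecting viable cells was read at each stated time point.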

[11] = qHTS RealTime-Glo MT Cell Viability Assay in HEK293 cells - 32 hour (AID 1224868); also: top concentration of the series differs between compounds; nearly all actives have a fitted effect of over 50% in size
Outline: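 HEK293 cells seeded with NanoLuc/prosubstrate reagent, rested 5 h at 37 C, then dosed and kept at 37 C up to 40 h. Nonlytic real-time luminescence from viable cells read at 0, 8, 16, 24, 32 and 40 h.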

[12] = qHTS RealTime-Glo MT Cell Viability Assay in HepG2 cells - 40 hour (AID 1224870); also: nearly all actives have a fitted effect of over 50% in size; also: potency is read from the fitted curve at half-maximal effect
Outline: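 Real-time viability: cells seeded at 600 per well together with NanoLuc and cell-permeant prosubstrate, compounds added after 5 h incubation. Luminescence tracked at 0, 8, 16, 24, 32 and 40 h of exposure.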

[13] = qHTS assay to identify small molecule agonists of the hypoxia (HIF-1) signaling pathway (AID 1224846; active = well fitted activation curve with a large enough effect in the signal ratio in the repeat runs, not every such curve was filed as active; the % refers to the signal ratio)
Outline: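 HRE-bla ME-180 cells (beta-lactamase reporter under hypoxia response element) were plated at 2,000 cells/well in medium with 0.5% dialyzed FBS, rested 5 hrs, then given compounds in DMSO for 17 hrs at 37C, 5% CO2. Reporter induction was read with CCF4-AM FRET substrate.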

[14] = A CellTox Green Cytotoxicity Assay to monitor cytotoxicity in HEK293 cells - 0 hour (AID 1224869); also: nearly all actives have a fitted effect of over 50% in size
Outline: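 HEK293 cells premixed with CellTox Green dye were seeded at 600 cells/well and left 5 h at 37 C/5% CO2 before pin transfer of 23 nL compound in DMSO. Fluorescence from dye bound to dead-cell DNA was read during 40 h treatment.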

[15] = qHTS assay to identify small molecule agonists of the constitutive androstane receptor (CAR) signaling pathway - cell viability counter screen (AID 1224836); also: nearly all actives have a fitted effect of over 45% in size; also: potency is read from the fitted curve at half-maximal effect
Outline: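 Using CellTiter-Fluor, viability of HepG2 cells harbouring hCAR and CYP2B6-2.2kb was measured following 23 h incubation with a 15-concentration compound series plus PK11195 (0.75 uM final).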

[16] = molecular target: Luciferin 4-monooxygenase (Photinus pyralis) (UniProt P08659); assay: qHTS assay to identify small molecule inhibitors of firefly luciferase (AID 1224835); also: nearly all actives have a fitted effect of over 25% in size
Outline: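 Inhibition of purified Photinus luciferase is measured by luminescence. Substrate levels (D-luciferin, ATP) sit at their KM values. Each compound is tested in a concentration series.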

[17] = qHTS assay to identify small molecule antagonists of the estrogen related receptor signaling pathway with the pleiotropic PPARgamma coactivator (PGC) from Tox21 10K library (AID 1224841; call rule not given here; also: potency is read from the fitted curve at half-maximal effect)
Outline: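 PGC/ERR reporter cells were seeded at 2,000 cells/well and held 6 hours at 37 C/5% CO2 before pin-tool addition of compounds in DMSO. After 18 hours at 37 C, One-Glo was added and luminescence read after 30 minutes at room temperature.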

[18] = qHTS assay to identify small molecule agonists of the estrogen related receptor signaling pathway with the pleiotropic PPARgamma coactivator (PGC) from Tox21 10K library (AID 1224842); also: nearly all actives have a fitted effect of over 15% in size
Outline: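 Luminescence from One-Glo (30 min, room temperature) measured after PGC/ERR cells had 18 h at 37 C with pinned compound (23 nL in DMSO). Cells had been seeded at 2,000 per well and pre-incubated 6 h.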

[19] = qHTS assay to identify small molecule antagonists of the estrogen related receptor (ERR) signaling pathway from Tox21 library (AID 1224848); also: nearly all actives have a fitted effect of over 50% in size; also: potency is read from the fitted curve at half-maximal effect
Outline: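 Antagonist-mode screen of the Tox21 10K library in an NTP-provided ERR reporter cell line; 18 h compound exposure at 37 C, luminescence measured with ONE-Glo.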

[20] = qHTS assay to identify small molecule agonists of the estrogen related receptor (ERR) signaling pathway from Tox21 library (AID 1224849; calls by dose curve; also: nearly all actives have a fitted effect of over 15% in size); conditions: ERR reporter cell line, ONE-Glo luciferase, 18 h; at 92.4 µM (top of the series) unless noted
Outline: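 ERR reporter cell line (NTP) seeded, rested 6 h at 37 C/5% CO2, then pinned with Tox21 compounds in DMSO. After 18 h at 37 C, ONE-Glo luciferase luminescence was read following 30 min at room temperature.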

Chain of Nuclear receptor subfamily 1 group I member 3 (Homo sapiens) (Q14994 whole entry, looked up): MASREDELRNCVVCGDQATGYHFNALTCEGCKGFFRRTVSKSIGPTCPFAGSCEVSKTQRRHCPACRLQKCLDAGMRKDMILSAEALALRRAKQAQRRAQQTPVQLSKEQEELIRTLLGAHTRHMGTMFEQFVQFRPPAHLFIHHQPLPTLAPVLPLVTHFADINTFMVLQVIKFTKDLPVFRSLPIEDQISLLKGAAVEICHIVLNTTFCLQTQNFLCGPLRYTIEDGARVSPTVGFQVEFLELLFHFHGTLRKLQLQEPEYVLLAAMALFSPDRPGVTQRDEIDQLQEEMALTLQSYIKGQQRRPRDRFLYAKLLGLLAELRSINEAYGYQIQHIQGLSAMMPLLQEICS
Chain of Luciferin 4-monooxygenase (Photinus pyralis) (P08659 whole entry, looked up): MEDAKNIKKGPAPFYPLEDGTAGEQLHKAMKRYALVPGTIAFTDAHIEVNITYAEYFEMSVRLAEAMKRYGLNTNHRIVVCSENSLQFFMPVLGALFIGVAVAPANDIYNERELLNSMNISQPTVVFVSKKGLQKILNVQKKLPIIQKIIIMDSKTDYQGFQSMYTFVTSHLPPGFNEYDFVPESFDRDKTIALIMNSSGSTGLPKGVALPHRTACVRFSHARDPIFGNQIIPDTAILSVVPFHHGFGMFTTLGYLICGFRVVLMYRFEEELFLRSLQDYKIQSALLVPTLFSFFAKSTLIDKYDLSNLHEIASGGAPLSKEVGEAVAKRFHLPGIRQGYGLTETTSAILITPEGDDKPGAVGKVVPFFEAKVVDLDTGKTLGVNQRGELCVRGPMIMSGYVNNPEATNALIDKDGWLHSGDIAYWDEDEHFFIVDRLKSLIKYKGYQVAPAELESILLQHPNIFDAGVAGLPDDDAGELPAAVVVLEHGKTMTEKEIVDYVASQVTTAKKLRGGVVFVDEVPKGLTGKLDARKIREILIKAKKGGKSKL
Chain of Thyrotropin receptor (Homo sapiens) (P16473 whole entry, looked up): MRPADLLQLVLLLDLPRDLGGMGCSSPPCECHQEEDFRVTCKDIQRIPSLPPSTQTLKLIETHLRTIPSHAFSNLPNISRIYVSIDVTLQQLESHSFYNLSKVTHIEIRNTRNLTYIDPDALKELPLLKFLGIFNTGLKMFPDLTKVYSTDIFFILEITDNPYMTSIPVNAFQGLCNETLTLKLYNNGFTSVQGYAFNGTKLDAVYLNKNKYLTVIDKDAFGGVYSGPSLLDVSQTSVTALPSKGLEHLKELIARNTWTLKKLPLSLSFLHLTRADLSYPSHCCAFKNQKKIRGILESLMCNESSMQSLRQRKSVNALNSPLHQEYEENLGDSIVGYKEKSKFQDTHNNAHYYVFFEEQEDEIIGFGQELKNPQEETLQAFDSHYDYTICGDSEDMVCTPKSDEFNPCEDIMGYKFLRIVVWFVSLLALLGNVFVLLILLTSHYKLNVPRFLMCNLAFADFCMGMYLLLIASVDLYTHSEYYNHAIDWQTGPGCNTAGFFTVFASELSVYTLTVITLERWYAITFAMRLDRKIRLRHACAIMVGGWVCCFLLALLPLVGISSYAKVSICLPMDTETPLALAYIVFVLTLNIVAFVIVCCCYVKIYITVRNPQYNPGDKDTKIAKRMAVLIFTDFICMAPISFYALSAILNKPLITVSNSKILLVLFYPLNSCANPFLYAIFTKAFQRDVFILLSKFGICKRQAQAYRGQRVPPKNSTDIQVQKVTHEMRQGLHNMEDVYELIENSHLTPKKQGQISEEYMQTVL

Row | SMILES | Potency [1] | Potency [2] | Potency [3] | Potency [4] | Potency [5] | Potency [6] | Potency [7] | Potency [8] | Potency [9] | Potency [10] | Potency [11] | Potency [12] | outcome [13] | Potency [14] | Potency [15] | Potency [16] | Potency [17] | Potency [18] | Potency [19] | activity change, positive = activation [20]
1 | O=C(O)c1ccccc1C(=O)Nc1cccc2ccccc12 | inactive | inactive | inactive | 30.6 µM (active) | inactive | inactive | inactive | inactive | inactive | inactive | inactive | inactive | – | – | – | – | – | – | – | –
2 | O=S(=O)(Cl)c1ccccc1 | inactive | inactive | inactive | inactive | inactive | inactive | inactive | inactive | – | inactive | inactive | inactive | inactive | inactive | – | – | – | – | – | –
3 | C=CCOC(C)=O | inactive | inactive | – | – | – | inactive | inactive | inactive | inactive | inactive | inactive | inactive | – | inactive | inactive | – | – | – | – | –
4 | CC(Cl)Cl | – | inactive | inactive | inactive | inactive | – | inactive | inactive | inactive | inactive | inactive | inactive | – | – | inactive | inactive | inactive | inactive | inactive | -9.34%
5 | OCCCBr | inactive | inactive | inactive | inactive | – | – | inactive | inactive | inactive | inactive | inactive | inactive | inactive | inactive | inactive | – | – | inactive | inactive | –
6 | O=C1NCN(c2ccccc2)C12CCN(CCCOc1ccc(F)cc1)CC2 | – | 3.35 µM (active) | 9.44 µM (active) | inactive | inactive | – | inactive | inactive | – | – | – | inactive | – | – | 6.68 µM (active) | inactive | inactive | inactive | inactive | -8.92% [at 42.5 µM]
7 | CC(C)(Cl)[N+](=O)[O-] | – | inactive | inactive | inactive | inactive | inactive | inactive | inactive | inactive | inactive | inactive | inactive | inactive | inactive | inactive | inactive | – | inactive | – | -29.2%
8 | CCCN(CC1CC1)c1c([N+](=O)[O-])cc(C(F)(F)F)cc1[N+](=O)[O-] | inactive | inactive | inactive | – | – | – | inactive | inactive | – | inactive | inactive | inactive | inactive | inactive | inactive | – | – | – | – | –
9 | O=C(CBr)OCc1ccccc1 | inactive | inactive | inactive | inactive | inactive | – | inactive | – | inactive | inactive | inactive | inactive | inactive | inactive | inactive | – | – | – | – | –
10 | CCBr | – | inactive | inactive | inactive | inactive | inactive | inactive | inactive | inactive | inactive | inactive | inactive | inactive | – | inactive | inactive | inactive | – | inactive | 6.77%
11 | CC1Sc2c(C(=O)O)c(=O)c3cc(F)c(N4CCNCC4)cc3n21 (centres undefined) | inactive | inactive | – | – | inactive | – | inactive | inactive | inactive | inactive | inactive | inactive | – | inactive | inactive | – | inactive | – | inactive | 11.7% [at 42.5 µM]
12 | O=[N+]([O-])C(Br)(CO)CO | inactive | – | – | inactive | – | 30.6 µM (active) | – | inactive | – | – | – | – | – | inactive | inactive | – | inactive | – | inactive | –
13 | Clc1cccc(SC2CCNCC2)n1 | inactive | inactive | – | – | inactive | inactive | inactive | inactive | inactive | inactive | inactive | inactive | inactive | inactive | – | – | inactive | inactive | inactive | –
14 | ClCCCCBr | inactive | inactive | inactive | inactive | inactive | – | inactive | inactive | – | inactive | inactive | inactive | inactive | inactive | inactive | – | – | – | – | –
15 | Cc1ccccc1CCl | – | inactive | inactive | inactive | inactive | – | inactive | inactive | inactive | inactive | inactive | inactive | inactive | inactive | inactive | inactive | inactive | – | inactive | –
16 | CN1[C@@H]2CC[C@H]1CC(OC(=O)c1cc(Cl)cc(Cl)c1)C2 (some centres undefined) | inactive | inactive | – | – | inactive | – | inactive | inactive | inactive | – | – | inactive | inactive | inactive | – | – | – | – | – | –
17 | C/C(=C\c1ccccc1)[N+](=O)[O-] | 27.3 µM (active) | 30.6 µM (active) | 24.3 µM (active) | inactive | – | – | 38.9 µM (active) | – | – | – | – | 21.9 µM (active) | inactive | inactive | – | – | 30.6 µM (active) | – | 24.3 µM (active) | -68.3%
